Reference: PubChem BioAssay AID1211 (NMMLSC, 2008)

molecular target: Estrogen receptor (Homo sapiens) (UniProt P03372); assay: displacement of fluorescent estrogen from ERalpha – cell-based, Cos7 ERalpha-GFP, flow cytometry, primary screen (AID 1211); conditions: fluorescent ligand competition, binding inhibition, at 0.1 µM, stronger effect = higher value;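 note: 0% = DMSO vehicle wells and 100% = no E2-Alexa633 signal left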
Sequence (P03372 whole entry, looked up): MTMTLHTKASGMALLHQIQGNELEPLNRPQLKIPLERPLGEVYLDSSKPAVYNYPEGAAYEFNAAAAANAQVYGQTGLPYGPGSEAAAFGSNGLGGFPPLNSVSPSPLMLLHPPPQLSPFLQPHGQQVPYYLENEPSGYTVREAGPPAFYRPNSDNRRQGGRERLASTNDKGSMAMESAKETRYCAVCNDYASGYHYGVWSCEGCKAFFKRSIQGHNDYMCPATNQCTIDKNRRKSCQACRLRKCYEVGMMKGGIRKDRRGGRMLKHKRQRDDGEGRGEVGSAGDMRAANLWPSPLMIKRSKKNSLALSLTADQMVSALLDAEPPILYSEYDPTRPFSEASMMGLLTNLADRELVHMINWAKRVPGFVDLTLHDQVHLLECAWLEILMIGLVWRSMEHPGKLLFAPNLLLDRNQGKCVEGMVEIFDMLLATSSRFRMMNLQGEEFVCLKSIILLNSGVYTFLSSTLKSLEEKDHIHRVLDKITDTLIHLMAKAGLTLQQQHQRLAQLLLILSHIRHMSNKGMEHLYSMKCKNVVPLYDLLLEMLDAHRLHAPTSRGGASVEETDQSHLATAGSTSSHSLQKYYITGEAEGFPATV

| SMILES | inhibition of ligand binding [%] |
| --- | --- |
| Cc1ccc(S(=O)(=O)N2CCCCC2)cc1C(=O)Nc1ncn[nH]1 | 7 |
| COc1ccc2[nH]c3nc(SCc4nnc(-c5ccc(C)cc5)o4)nnc3c2c1 | 3 |
| c1ccc(OCc2nnc3sc(C4COc5ccccc5O4)nn23)cc1 (centres undefined) | 5 |
| CCCNCC1COc2ccccc2O1 (centres undefined) | 21 |
| CCCc1nnc2n1N=C(c1ccc(-c3cc(Cl)ccc3Cl)o1)CS2 | 27 |
| Cc1ccc(-c2n[nH]c(=S)n2/N=C/C=C\c2ccccc2[N+](=O)[O-])cc1 | 57 |
| CCOC(=O)N1CCN(c2ccc(O)cc2)CC1 | 56 |
| CC(C)(C)NC(=O)c1ccc2c(c1)C1C3CCC(C3)C1C(c1ccccc1)N2 (centres undefined) | 9 |
| CCOC(=O)C1CCCN(C(=O)c2ccc(CS(=O)(=O)c3ccc(C)cc3)o2)C1 (centres undefined) | 6 |
| CCc1nc2sc3ccccc3c(=O)c2c(=O)n1Cc1ccco1 | 23 |
| Cc1nn(-c2ccccc2)c(/N=C/c2ccc(O)cc2)c1-c1ccccc1 | 50 |
| Cc1ccc(N=Cc2c(O)n(-c3ccc4c(c3)OCO4)c(=O)c3ccccc23)cc1 | 19 |
| COc1ccc(Cn2c(=O)[nH]c3cc(C(=O)NCc4ccc5c(c4)OCO5)ccc3c2=O)cc1 | 53 |
| CCc1oc2ccccc2c1C(=O)c1cc(Br)c(O)c(Br)c1 | 20 |
| CCC1=NN2C(=N)/C(=C\c3ccc(SCc4ccco4)o3)C(=O)N=C2S1 | 10 |
| O=C(NCc1ccco1)c1cc2c(s1)CSC2 | 25 |
| O=C(CSc1nc2ccccc2c(=O)[nH]1)c1ccc(O)c(O)c1 | 5 |
| CCCCOC(=O)c1c(C)oc2ccc(NS(=O)(=O)c3ccc4c5c(cccc35)C(=O)N4)cc12 | 51 |
| COc1ccc2c(c1)c(=O)oc1cc(OCC(=O)N3CCC(C)CC3)ccc12 | 26 |
